The chains are these.
B1: chr5:24509697:24509799:-|CDS|ENSG00000040731|unk|FALSE|unique (ssRNA)
RNA: GGGAGUUCUACAGUCCGACGAUCACUCGACUAUGAGAGCCGAAGACUUUAUACUCUGAAAGUCGAAGCAGAAAACACCCAUGUAGAUCCCCGUUUUUAUUACCUAGGACCAUUUAAAGAUACUACCAUAGUGAAAAUCUCUAUCAACAGAGGAUUGAGCAUCA
B2: chr15:49134392:49134529:-|CDS|ENSG00000166200|unk|FALSE|unique (ssRNA)
RNA: GGGAGUUCUACAGUCCGACGAUCAUAUUUGCUUUCCUAGACUGAUGAUGGAGAAGAUGAUCUGAAAAAAGGUACACAGUUAUUAGAAAUAUAUGCUUUGGAAAUUCAAAUGUACACAGCACAGAAAAAUAACAAAAAACUUAACAACAGAGGAUUGAGCAUCA
B3: chr16:21983864:21984660:-|three_prime_utr|ENSG00000155714|control|control|control (ssRNA)
RNA: GGGAGUUCUACAGUCCGACGAUCAAAGAAAAUUGAGCUGGCAAAAGAUGAAUCUUUCACAAGCAGUGAUGAUAAUGAAAAUGUAGAUUUAGAUAAAAGACUUCAAUAUUAUAGAUAUCCGUGGUCAACUGUGCAUCACCCUGCCAACAGAGGAUUGAGCAUCA
B4: ENSG00000176244:stop:overlap|stop_codon|ENSG00000176244|stop_codon|NA|stop_codon (ssRNA)
RNA: GGGAGUUCUACAGUCCGACGAUCAAGAUGCGACGAGUGCCUAUAUUUCUAAAGCAAAGGAGCUGAUAGAAAAAUACGGAAUUUAGAAUACAGCAUAUGAGGAAUUUUUCCUUUUGAAGACUUCCAAAUGCUAUCAUGACCUAACAACAGAGGAUUGAGCAUCA
B5: chr17:61865808:61865921:-|3pUTR|ENSG00000108506|unk|FALSE|unique (ssRNA)
RNA: GGGAGUUCUACAGUCCGACGAUCUUCUAUGAGAAUGAGUUUGUAGCUGUUUCAAAUCAUGAAGUGCAUAGUAUCACAUGUGAUAGAAUAUUUAUAACUUUUUAUUAGAUGCUUAAUGUUCAAUUAAGUAAUUUUGAUGUGAAACAACAGAGGAUUGAGCAUCA
B6: chr5:72209348:72209524:+|3pUTR|ENSG00000131711|msi1_unk|FALSE|overlapping (ssRNA)
RNA: GGGAGUUCUACAGUCCGACGAUCUUAUGUCUUAUAAUCCUGCAUCACUUCUAUCCUAUCCAGUCAUAUCUAAUGUAGAAAAUUAGUUUCCAGUGAAAGUAAUAUGUAGUGCUUUUAUGAUAUUUGUGUGCAAUAUCCCCUCUUCAACAGAGGAUUGAGCAUCA
B7: chr17:37686430:37687371:-|three_prime_utr|ENSG00000275410|control|control|control (ssRNA)
RNA: GGGAGUUCUACAGUCCGACGAUCUGCAAUUUCCCCUCUGUGUCCUCUCCCCUCUGCCCUGUAUAUAAUACUAAAGUGUCUAUUAGUUUUCUUUGUAAAGGUCAGAGUCAAAAUUUCAAAAGUGAUCUGUCCCCUCUCCCCUCACAACAGAGGAUUGAGCAUCA
B8: chr9:5123879:5124511:-|three_prime_utr|ENSG00000120210|control|control|control (ssRNA)
RNA: GGGAGUUCUACAGUCCGACGAUCCUGGUAAAUUGGAUUGCCAUAUGCAGAAGAAUGAAACUGGACCCAUAUUUAUCACCAUAUAGAAAAAUUAACUCGAUCGAUUACAGACUUAAAUGUAAGAUCUGAAACUAGAAAAAUACUCAACAGAGGAUUGAGCAUCA
B9: chr5:72209348:72209524:+|3pUTR|ENSG00000131711|msi1_unk|total|mutant (ssRNA)
RNA: B6 RNA with U75C, A76C, U83C, A84C, U106C, A107C
B10: chr2:99394746:99394872:+|CDS|ENSG00000158417|unk|total|mutant (ssRNA)
RNA: GGGAGUUCUACAGUCCGACGAUCGAUGUGAGAAUUGAACGAGAUGCACAAGAAAUGGCUGACCGUUCCGGAGUCCGAAUUUUCCGUGCAGAAAUUAUUUAUCAUUUAUUUGAUGCCUUUACAAAAUACCGACAAGACUACAAGCAACAGAGGAUUGAGCAUCA
B11: chr11:101890673:101891278:-|three_prime_utr|ENSG00000187151|control|control|control (ssRNA)
RNA: GGGAGUUCUACAGUCCGACGAUCGUAAUGCAAGUUCUACAAUGAUAAUAUAUUAAAGAUUUUUAAAAGUUUAUCUUUUCACUUAGUGUUUCAAACAUAUUAGGCAAAAUUUAACUGUAGAUGGCAUUUAGAUGUUAUGAGUUUCAACAGAGGAUUGAGCAUCA
B12: chr2:99394746:99394872:+|CDS|ENSG00000158417|unk|FALSE|unique (ssRNA)
RNA: B10 RNA with C62U, C63A, C67U, C68A, C74U, C75A, C83U, C84A, C128U, C129A
B13: chr11:118751385:118751486:-|3pUTR|ENSG00000110367|msi1|FALSE|unique (ssRNA)
RNA: GGGAGUUCUACAGUCCGACGAUCUUGAAGUCUCUUCCCUUUCUACCCAGUACUCGAGCCCAGGGCUAGAAGUUGAAACUCACUAGUAAUGUUAAACACCAUUUUUUUUUUCUUUUUGGGGAGGAGUUGAUAUGCAACUGCAGUCAACAGAGGAUUGAGCAUCA
B14: chr4:173322470:173322571:+|3pUTR|ENSG00000109586|msi1|total|mutant (ssRNA)
RNA: GGGAGUUCUACAGUCCGACGAUCUGCCGCAUUCACUCCCUUACCUACUGGCAUUCCCAGUGCCCUCUGUCCAUACCUACUUCCCGGAUUGCAAAGGAGUCUUCCAACCCGAGAAAAAUUGUCCACUGACAUUUGGGAUUUACUCAACAGAGGAUUGAGCAUCA
B15: chr8:7990417:7990620:-|CDS|ENSG00000205989|control|control|control (ssRNA)
RNA: GGGAGUUCUACAGUCCGACGAUCGAUGUCUGCAACAUAGUAGAAGAUCAAAUUGGUGCCUGCCGAAGAAGGAUGAAGUGCUGUAGAGCAUGGUGGAUUUUAAUGCCAAUUCCAACACCACUUAUCAUGUCAGAUUAUCAAGAACAACAGAGGAUUGAGCAUCA
B16: chr20:37241422:37241523:+|3pUTR|ENSG00000118705|msi1_unk|FALSE|overlapping (ssRNA)
RNA: GGGAGUUCUACAGUCCGACGAUCGUAUGAGAAGAAAAAUGGAAAAAAAAAACUUUAUUUAAAAAAGAAAAAAGUCCAGAUUGUAGUUAUACUUUUGCUUGUUUUUCAGUUUCCCCAACACACAGCAGAUACCUGGUGAGCUCACAACAGAGGAUUGAGCAUCA
B17: chr8:80500255:80500365:+|CDS|ENSG00000205189|unk|total|mutant (ssRNA)
RNA: GGGAGUUCUACAGUCCGACGAUCGAAAAACCAAACUACAAAAAGAUUUAUUUAUAAUAUUCCACCUAAUAAUGAAACGAAUUCCGAAGAUUGCUCAGUAAUGCAGCCACCUGUUGCCUAUCCAGAAGAAAAUACACUACUCAUCAACAGAGGAUUGAGCAUCA
B18: chr2:30158716:30158817:+|CDS|ENSG00000119801|msi1|total|mutant (ssRNA)
RNA: GGGAGUUCUACAGUCCGACGAUCGUUUGCCACUGAAGACAGCCAGCGAUAUAAGGAAGGCCGCGUGAUCCUGGAACGUGCUCCCGUUCGAGAGAGUGAGGGCUUUGAGGAGCAUGUACCAUCUGAUAACUCUUGAAGAUACAGCAACAGAGGAUUGAGCAUCA
B19: chr5:115137525:115137627:-|CDS|ENSG00000152503|unk|FALSE|unique (ssRNA)
RNA: GGGAGUUCUACAGUCCGACGAUCUUUAGCAGAAGAGGCUAUUCUUUGUUUUAUCUUAGUGUAAUGGAGAUACUGUUUUUUCUUAGUGUAAUGGAGAGAGGGCUAAAGAAGAAGCAAUUACACAUUUUGAAAAGCUCUUUGAAGCAACAGAGGAUUGAGCAUCA
B20: ENSG00000115904:stop:overlap|stop_codon|ENSG00000115904|stop_codon|NA|stop_codon (ssRNA)
RNA: GGGAGUUCUACAGUCCGACGAUCUUUUGCAACGAAUGGAAGAAUUUAUUGGAACAGUAAGAGAGCUGUACAGCCAUCAGAAUUAGUUGGAAGUGUGUGGACAAAAGAAGACAAAGAAAUUAACUCUCCUAAUCUUCUGAAAAUCAACAGAGGAUUGAGCAUCA
B21: chr12:122341087:122341188:-|CDS|ENSG00000130779|unk|FALSE|bound_elsewhere (ssRNA)
RNA: GGGAGUUCUACAGUCCGACGAUCAGAAUUUGCUGAACUAAAAACACAAAUAGAGAAAAUGAGACUAGAUUACCAACACGAAAUAGAAAAUUUGCAGAAUCAACAAGACUCUGAACGGGCUGCCCAUGCUAAAGAGAUGGAAGCCAACAGAGGAUUGAGCAUCA
B22: ENSG00000136451:be:win_1001|CDS|ENSG00000136451|bound_else_gene|NA|bound_elsewhere_windowed (ssRNA)
RNA: GGGAGUUCUACAGUCCGACGAUCACCAAAAGCAGCAGCAGCAGCAGCAGCAGCAGCAGCAGCAGCAGCAACAACAACAACAACAACAUGUGACAAGCUGGCCAGGGAAGCAAGUAGAAACACUGAGACUGUGGGAAGAAGCUGCAACAGAGGAUUGAGCAUCA
B23: chr15:56434137:56434395:-|CDS|ENSG00000138587|control|control|control (ssRNA)
RNA: GGGAGUUCUACAGUCCGACGAUCAGAGGAAGAGGAGAACUUUAGAAAAACUAUGCUAGCUAAAUUUGCUGAGGAUGAUCGAAUAGAAUUAAUGAAUGCUCAGAAACAAAGAAUGAAGCAGCUGGAACACAGGAGGGCUGUGGACAACAGAGGAUUGAGCAUCA
B24: chr12:122341087:122341188:-|CDS|ENSG00000130779|unk|total|mutant (ssRNA)
RNA: B21 RNA with U50C, A51C, U65C, A66C, U83C, A84C
B25: chr5:52955293:52955406:+|3pUTR|ENSG00000213949|unk|total|mutant (ssRNA)
RNA: GGGAGUUCUACAGUCCGACGAUCUACCAACCAGUGUGAGCUGACUUCAGCACACCACUGAGACAGAUUACACGACCGACAGACCGACCGACCGACCGACCGACCGACCGACCGACCGACCGACCGAUAUUGACCGAGAACAUGCAACAGAGGAUUGAGCAUCA
B26: chr5:52955293:52955406:+|3pUTR|ENSG00000213949|unk|FALSE|unique (ssRNA)
RNA: GGGAGUUCUACAGUCCGACGAUCUACCAACCAGUGUGAGCUGACUUCAGCACACCACUGAGACAGAUUACACGAUAGACAGAUAGAUAGAUAGAUAGAUAGAUAGAUAGAUAGAUAGAUAGAUAGAUAUUGAUAGAGAACAUGCAACAGAGGAUUGAGCAUCA

Numbering of substitutions follows the chain as printed. Whole data set: some 5,800 sequences, median “enrichment r” near 0.54, cut for the highest 2% near 16. Many of the other results were omitted from the sample, so the highest values are more common in it than they were.

The target in the test is MSI1 full-length (mouse, UniProt Q61474 1-362). Nature of the test: nsRBNS (natural sequence RNA bind-n-seq); RBNS binding buffer (assumed for nsRBNS): 25 mM Tris pH 7.5, 150 mM KCl, 3 mM MgCl2, 0.01% Triton X-100, 500 ug/ml BSA, 20 U/ml SUPERase-In, 4 C; UNK is unkempt and MSI1 is Musashi-1; names of the RNAs are library labels; protein concentration not given here; high values mean tight binding.
MSI1 full-length, sequence (Q61474 whole entry): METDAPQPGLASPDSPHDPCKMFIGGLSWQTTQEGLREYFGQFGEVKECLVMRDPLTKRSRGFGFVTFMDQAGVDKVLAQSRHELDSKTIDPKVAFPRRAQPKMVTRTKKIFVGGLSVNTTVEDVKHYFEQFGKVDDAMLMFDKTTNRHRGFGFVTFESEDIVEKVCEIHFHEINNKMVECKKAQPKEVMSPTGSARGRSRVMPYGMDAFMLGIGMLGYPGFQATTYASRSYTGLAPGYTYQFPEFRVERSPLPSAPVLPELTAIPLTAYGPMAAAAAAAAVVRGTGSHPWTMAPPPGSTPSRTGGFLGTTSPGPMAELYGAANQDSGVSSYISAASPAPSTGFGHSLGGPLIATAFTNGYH
Regarding B1, the binding signal was 3.85 enrichment R.
With B2 the figure was 0.819 enrichment R.
With B3 the figure was 43.6 enrichment R.
With B4 the figure was 0.512 enrichment R; with B5, 5.16 enrichment R.
Molecule B6 returned a binding signal of 22.2 enrichment R.
Consider B7, for which the binding signal worked out at 0.979 enrichment R.
With B8 the figure was 19.7 enrichment R.
With B9 the figure was 0.64 enrichment R; with B10, 0.374 enrichment R; with B11, 3.72 enrichment R.
With B12 the figure was 35 enrichment R.
Regarding B13, the binding signal stood at 1.4 enrichment R.
With B14 the figure was 0.767 enrichment R.
With B15 the figure was 0.446 enrichment R; with B16, 1.41 enrichment R.
With B17 the figure was 3.62 enrichment R; with B18, 0.472 enrichment R.
Regarding B19, the binding signal stood at 2.18 enrichment R.
Molecule B20 registered a binding signal of 1.25 enrichment R.
With B21 the figure was 16.5 enrichment R; with B22, 0.597 enrichment R; with B23, 3.42 enrichment R.
With B24 the figure was 0.402 enrichment R.
With B25 the figure was 0.369 enrichment R.
For the molecule B26, the binding signal stood at 67 enrichment R.

(Values after paper PMC12136788.)
